Test results from PubChem BioAssay (NCATS).
Records with an inconclusive call do not appear. The source made the active and inactive calls. Calls follow the shape of the dose curve; as a rule, active = well fitted curve in the direction sought with a large enough effect; inconclusive = small, poorly fitted or top-dose-only effect, or another doubt; inactive = no such curve, though single readings can be large; an effect the other way counts as inactive or inconclusive. Where a SMILES comes first, the peptide text is derived from it. [ ]: non-standard residue; d: D form. pGlu = O=C1CC[C@@H](C(=O)O)N1

Tests used:
[1] = qHTS of pediatric cancer cell lines to identify multiple opportunities for drug repurposing: Primary screen for NB-EBc1 cells (AID 1347095)
Summary of the method: (§1)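 Cells seeded at 500-1,000 cells/well in growth media, rested 5 hours at 37 degrees C, 5% CO2, then dosed; MIPE compounds at 11-point (from 0.78 nM) and NPC at 8-point (from 0.59 nM) final concentrations. Viability by CellTiter-Glo luminescence after 48 hours.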

[2] = qHTS of pediatric cancer cell lines to identify multiple opportunities for drug repurposing: Primary screen for U-2 OS cells (AID 1347096); also: nearly all actives have a fitted effect of over 50% in size
Summary of the method: (§2)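 Cells (500-1,000/well) in growth media were settled 5 h at 37 degrees C, then given compounds for 48 h. Viability was read as CellTiter-Glo luminescence. Primary runs used MIPE at 11 points (0.78 nM-46 µM) and NPC at 8 points (0.59 nM-46 µM); follow-ups used 11 points.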

[3] = qHTS of pediatric cancer cell lines to identify multiple opportunities for drug repurposing: Primary screen for Saos-2 cells (AID 1347097); also: nearly all actives have a fitted effect of over 40% in size
Summary of the method: as §1

[4] = qHTS of pediatric cancer cell lines to identify multiple opportunities for drug repurposing: Primary screen for SK-N-SH cells (AID 1347098);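 also: DMSO served as neutral control and bortezomib at 2.3 µM as positive control; nearly all actives have a fitted effect of over 65% in size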
Summary of the method: (§3)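 Cells (500-1,000/well) rested 5 h, then received compounds for 48 h; metabolically active cells were measured by CellTiter-Glo luminescence. Final concentrations spanned up to 46 µM (MIPE, 11-point) or 0.59 nM-46 µM (NPC, 8-point) in primary screens, 11-point in follow-ups.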

[5] = qHTS of pediatric cancer cell lines to identify multiple opportunities for drug repurposing: Primary screen for NB1643 cells (AID 1347099); also: nearly all actives have a fitted effect of over 50% in size
Summary of the method: as §1

[6] = qHTS of pediatric cancer cell lines to identify multiple opportunities for drug repurposing: Primary screen for LAN-5 cells (AID 1347100); also: potency is read from the fitted curve at half-maximal effect
Summary of the method: as §2

[7] = qHTS of pediatric cancer cell lines to identify multiple opportunities for drug repurposing: Primary screen for BT-12 cells (AID 1347101); also: nearly all actives have a fitted effect of over 25% in size
Summary of the method: as §3

[8] = qHTS of pediatric cancer cell lines to identify multiple opportunities for drug repurposing: Primary screen for Rh18 cells (AID 1347102); also: nearly all actives have a fitted effect of over 65% in size
Summary of the method: as §2

[9] = qHTS of pediatric cancer cell lines to identify multiple opportunities for drug repurposing: Primary screen for RD cells (AID 1347104); also: nearly all actives have a fitted effect of over 55% in size
Summary of the method: as §1

[10] = qHTS of pediatric cancer cell lines to identify multiple opportunities for drug repurposing: Primary screen for MG 63 (6-TG R) cells (AID 1347105); also: nearly all actives have a fitted effect of over 50% in size
Summary of the method: as §1

[11] = qHTS of pediatric cancer cell lines to identify multiple opportunities for drug repurposing: Primary screen for control Hh wild type fibroblast cells (AID 1347106);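 also: series mostly up to about 46 µM; a drop in luminescence marks cytotoxicity and a rise apparent proliferation; nearly all actives have a fitted effect of over 55% in size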
Summary of the method: as §2

[12] = qHTS of pediatric cancer cell lines to identify multiple opportunities for drug repurposing: Primary screen for Rh30 cells (AID 1347107); also: series mostly up to about 46 µM; nearly all actives have a fitted effect of over 75% in size
Summary of the method: as §2

[13] = qHTS of pediatric cancer cell lines to identify multiple opportunities for drug repurposing: Primary screen for Rh41 cells (AID 1347108);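 also: series mostly up to about 46 µM; luminescence drop marks cytotoxic hits; nearly all actives have a fitted effect of over 70% in size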
Summary of the method: as §1

[14] = qHTS of pediatric cancer cell lines to identify multiple opportunities for drug repurposing: Primary screen for OHS-50 cells (AID 1347103); also: nearly all actives have a fitted effect of over 40% in size
Summary of the method: as §3

Measured: Potency

CCCCCCCC(=O)[O-].CCCCCCCC(=O)[O-].[Zn+2]
not listed: [14]
inactive: all other assays above

CCOC(=O)c1cc(=O)c2c(OCC(COc3cccc4oc(C(=O)OCC)cc(=O)c34)OC(=O)[C@@H](N)CCCCN)cccc2o1
not listed: [8]
inactive: all other assays above

CCCC(=O)OCOC(=O)C1=C(C)NC(C)=C(C(=O)OC)C1c1cccc(Cl)c1Cl (configuration not stated)
not listed: [14]
inactive: all other assays above

CN1C(CSCC(F)(F)F)Nc2cc(Cl)c(S(N)(=O)=O)cc2S1(=O)=O (configuration not stated)
not listed: [14]
inactive: all other assays above

Fc1ccc(C(c2ccc(F)cc2)N2CCNCC2)cc1
not listed: [14]
inactive: all other assays above

O=C1Nc2cc(Cl)ccc2Oc2ccccc21
not listed: [9] | [12] | [14]
inactive: all other assays above

CC(C)Cc1ccc(C(C)C(=O)OCc2ccccn2)cc1 (configuration not stated)
not listed: [14]
inactive: all other assays above

O=C(OCCN1CCOCC1)c1cccnc1Nc1cccc(C(F)(F)F)c1
not listed: [11] | [14]
inactive: all other assays above

O=C(O)CCC(=O)OC[C@@H](NC(=O)C(Cl)Cl)[C@H](O)c1ccc([N+](=O)[O-])cc1
not listed: [8]
inactive: all other assays above

NS(=O)(=O)c1cc2c(cc1Cl)CN(C1CCCCC1)C2=O
not listed: [10] | [14]
inactive: all other assays above

O=C(Oc1ccccc1)c1ccccc1O
not listed: [8]
inactive: all other assays above

OCCOCCN1CCN(C(c2ccccc2)c2ccc(Cl)cc2)CC1 (configuration not stated)
not listed: [14]
inactive: all other assays above

C[N+](C)(CCOc1ccccc1)Cc1cccs1
not listed: [14]
inactive: all other assays above

CCCC(CCC)(C(=O)OCC)C(=O)OCC
not listed: [8] | [13]
inactive: all other assays above

CC(C)(Oc1ccc(Cl)cc1)C(=O)OCCCOC(=O)C(C)(C)Oc1ccc(Cl)cc1
not listed: [14]
inactive: all other assays above

CCNC(=O)[C@@H]1CCCN1C(=O)[C@H](CCCN=C(N)N)NC(=O)[C@H](CC(C)C)NC(=O)CNC(=O)[C@H](Cc1ccc(O)cc1)NC(=O)[C@H](CO)NC(=O)[C@H](Cc1c[nH]c2ccccc12)NC(=O)[C@H](Cc1cnc[nH]1)NC(=O)[C@@H]1CCC(=O)N1 ([pGlu]HWSYGLRP-NHEt)
not listed: [8]
inactive: all other assays above

CC(C(=O)O)c1ccc(/C=C2\CCCCC2=O)cc1 (configuration not stated)
not listed: [14]
inactive: all other assays above

OC1(c2ccccc2)CCNCC1
not listed: [14]
inactive: all other assays above

Cc1cc(O)c(C)c(C)c1O
active: [6] 16.8 µM
not listed: [14]
inactive: all other assays above

Cc1ccc2ccc(Cl)cc2n1
not listed: [8]
inactive: all other assays above

CCCCOCCOC(=O)c1cccnc1
not listed: [5]
inactive: all other assays above

Nc1nc2ccccc2n1Cc1ccc(F)cc1
not listed: [6] | [7] | [13] | [14]
inactive: all other assays above

Clc1ccc2c(c1)Nc1ccccc1S2
not listed: [7] | [14]
inactive: all other assays above

COc1ccc2cc(C=O)ccc2c1
not listed: [5] | [13]
inactive: all other assays above
